Data published in PubChem BioAssay (Tox21).
Values joined by “and” are separate entries in the source; they are usually repeats but may differ in a detail not shown here. Equal entries are not always repeated. Results filed as inconclusive are left out. Where a call stands in place of a potency, no number is given. The source holds several records for some structures; these can differ, active in one and inactive in another. Active and inactive are the calls of the source. Unless noted, calls follow the shape of the dose curve; as a rule, active = well fitted curve in the direction sought with a large enough effect in the repeat runs; inconclusive = weak or mixed curves; inactive = no such curve, though single readings can be large; an effect the other way counts as inactive or inconclusive.

How the values were obtained:
[1] = qHTS assay to identify small molecule agonists of the RXR signaling pathway - cell viability counter screen (AID 1159529); also: nearly all actives have a fitted effect of over 50% in size; also: potency is read from the fitted curve at half-maximal effect
Outline: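 Steps: seed RXR-alpha-UAS-bla HEK 293T cells in assay medium containing 2% charcoal-stripped FBS; incubate 5 hr; add compounds in DMSO; incubate 16 hr at 37 C; after the bla read, add CellTiter-Glo and read luminescence at 30 min.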

[2] = qHTS assay to identify small molecule antagonists of the retinoid acid receptor (RAR) signaling pathway - cell viability counter screen (AID 1159551); also: nearly all actives have a fitted effect of over 35% in size
Outline: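 ATP-based viability, C3RL4 cells, 6 h at 37 C with 1 uM final retinol co-added after compound; luminescence read 30 min post CellTiter-Glo, RT.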

[3] = qHTS assay to identify small molecule antagonists of the estrogen related receptor (ERR) signaling pathway from Tox21 library - cell viability counter screen (AID 1224834); also: nearly all actives have a fitted effect of over 30% in size; also: potency is read from the fitted curve at half-maximal effect
Outline: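 Compounds in DMSO were pinned onto ERR cells that had been incubated for 6 h, and the plates were held at 37 C for 17.5 h. CellTiter-Fluor reagent was then added and fluorescence was measured after 30 min.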

[4] = target: Luciferin 4-monooxygenase (Photinus pyralis) (UniProt P08659); test: qHTS assay to identify small molecule inhibitors of firefly luciferase (AID 1224835); also: nearly all actives have a fitted effect of over 25% in size
Outline: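 Quantitative HTS format; KM concentrations of both substrates. Purified P. pyralis FLuc activity quantified from luminescence images.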

[5] = qHTS assay to identify small molecule agonists of the constitutive androstane receptor (CAR) signaling pathway - cell viability counter screen (AID 1224836); also: nearly all actives have a fitted effect of over 45% in size; also: potency is read from the fitted curve at half-maximal effect
Outline: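 Cells were seeded and incubated 4 hrs. Compounds were added across 15 concentrations together with PK11195 at 0.75 uM final. Plates were incubated 23 hrs at 37 C. CellTiter-Fluor was added and fluorescence measured.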

[6] = qHTS assay to identify small molecule antagonists of the constitutive androstane receptor (CAR) signaling pathway - cell viability counter screen (AID 1224837); also: nearly all actives have a fitted effect of over 45% in size; also: potency is read from the fitted curve at half-maximal effect
Outline: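 Cells are seeded, rested 4 hr at 37 C/5% CO2, dosed with compound (15-point series) and 50 nM CITCO, incubated a further 23 hr, and then CellTiter-Fluor reagent is added before fluorescence is read. The line is HepG2 with stable hCAR and CYP2B6-2.2kb.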

[7] = qHTS assay to identify small molecule antagonists of the estrogen related receptor signaling pathway with the pleiotropic PPARgamma coactivator (PGC) from Tox21 10K library - cell viability counter screen (AID 1224840; active = well fitted cell-killing curve with a large enough effect in the repeat runs, not every such curve was filed as active; also: nearly all actives have a fitted effect of over 40% in size; also: potency is read from the fitted curve at half-maximal effect)
Outline: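 Cell viability is measured by CellTiter-Fluor fluorescence in PGC/ERR cells that receive compounds after a 6-hour attachment period and are then incubated 17.5 hours at 37 C.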

[8] = qHTS assay to identify small molecule agonists of the hypoxia (HIF-1) signaling pathway - cell viability counter screen (AID 1224844; calls by dose curve; also: nearly all actives have a fitted effect of over 50% in size; also: potency is read from the fitted curve at half-maximal effect)
Outline: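 Viability counter screen: HRE-bla ME-180 cells plated 5 hrs before compound addition, treated 17 hrs at 37C and 5% CO2, then CellTiter-Glo added after the FRET reporter read; luminescence after 30 min.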

[9] = qHTS assay to identify small molecule antagonists of the estrogen related receptor signaling pathway with the pleiotropic PPARgamma coactivator (PGC) from Tox21 10K library (AID 1224841; call rule not given here; also: actives are mostly falling curves and most rising ones were filed inactive; nearly all actives have a fitted effect of over 50% in size; also: potency is read from the fitted curve at half-maximal effect)
Outline: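 Cells stably carrying the PGC/ERR reporter, seeded at 2,000 per well, received pin-transferred compounds 6 h post-plating. Exposure lasted 18 h at 37 C. Signal: One-Glo luminescence.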

[10] = qHTS assay to identify small molecule agonists of the estrogen related receptor signaling pathway with the pleiotropic PPARgamma coactivator (PGC) from Tox21 10K library (AID 1224842); also: nearly all actives have a fitted effect of over 15% in size
Outline: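 PGC/ERR reporter cells (NTP line) were seeded 2,000 per well, rested 6 h at 37 C/5% CO2, then pin-dosed with compounds in DMSO for 18 h at 37 C; luciferase read by One-Glo luminescence after 30 min at room temperature.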

[11] = target: Thyrotropin receptor (Homo sapiens) (UniProt P16473); test: qHTS assay to identify small molecule agonists of the thyroid stimulating hormone receptor (TSHR) signaling pathway (AID 1224843; calls by dose curve; also: nearly all actives have a fitted effect of over 45% in size; also: potency is read from the fitted curve at half-maximal effect)
Outline: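 Using 15 concentrations per compound in triplicate, cAMP production was monitored in TSHR-HEK293 cells after 30 min compound incubation at RT; HTRF reagents followed, with fluorescence intensity recorded after 1 h.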

[12] = target: Nuclear receptor subfamily 1 group I member 3 (Homo sapiens) (UniProt Q14994); test: qHTS assay to identify small molecule antagonists of the constitutive androstane receptor (CAR) signaling pathway (AID 1224838);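 also: HepG2 cells stably expressing hCAR with CYP2B6 luciferase reporter stimulated by CITCO; nearly all actives have a fitted effect of over 40% in size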
Outline: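 Luminescence from a CYP2B6-2.2kb promoter reporter in hCAR-expressing HepG2 cells reflects CAR signaling. Cells received compounds at 15 concentrations and 50 nM CITCO (final), then incubated 24 h at 37 C/5% CO2.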

[13] = target: Nuclear receptor subfamily 1 group I member 3 (Homo sapiens) (UniProt Q14994); test: qHTS assay to identify small molecule agonists of the constitutive androstane receptor (CAR) signaling pathway (AID 1224839);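 also: HepG2 cells stably carrying human CAR and a CYP2B6 luciferase reporter; nearly all actives have a fitted effect of over 15% in size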
Outline: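 Cells were plated and incubated 4 hrs, then dosed with compounds at 15 concentrations. PK11195 was added to 0.75 uM final. After 24 hrs at 37 C, luciferase luminescence was measured.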

[14] = qHTS assay to identify small molecule antagonists of the estrogen related receptor (ERR) signaling pathway - cell viability counter screen (AID 1224818);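 also: viability measured after 17.5 h of compound exposure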
Outline: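 Quantitative high-throughput viability counter screen in ERR cells. Compounds (DMSO) incubated 17.5 h at 37 C; read-out was CellTiter-Fluor fluorescence.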

[15] = qHTS assay to identify small molecule antagonists of the retinoic acid receptor (RAR) signaling pathway (AID 1159552; also: nearly all actives have a fitted effect of over 50% in size)
Outline: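 Retinol at 1 uM final stimulated RARE-luciferase expression in C3RL4 cells exposed to test compounds for 6 hr at 37 C. Reduced luminescence, read 30 min after detection reagent, indicated pathway antagonism.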

[16] = qHTS assay to identify small molecule agonists of the retinoic acid receptor (RAR) signaling pathway (AID 1159553); details: C3RL4 RARE luciferase reporter, agonist, 6 h; activation: at 73.3 µM (top of the series) unless noted
Outline: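 Quantitative high-throughput format: the Tox21 10K library was tested on C3RL4 RARE-luciferase cells for 6 hr at 37 C and 5% CO2, with luminescence measured after a 30 min room-temperature reagent step.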

[17] = qHTS assay to identify small molecule agonists of the estrogen related receptor (ERR) signaling pathway (AID 1224820)
Outline: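 Luminescence readout (One-Glo, 30 min RT) from NTP-supplied ERR cell line exposed to compounds for 18 h at 37 C. Cells seeded 2,000 per well and pre-incubated 6 h before pin-tool compound transfer.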

[18] = tested on: estrogen-related receptor alpha (ERRalpha) with PGC-1alpha coactivator, human; test: qHTS assay to identify small molecule antagonists of the estrogen related receptor signaling pathway with the pleiotropic PPARgamma coactivator (PGC) (AID 1224821; calls by dose curve)
Outline: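 PGC/ERR reporter cells; 6 h pre-incubation 37 C/5% CO2; pin-tool compound in DMSO, 18 h 37 C; One-Glo added, 30 min RT; luminescence read. qHTS antagonist mode.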

[19] = qHTS assay to identify small molecule agonists of the estrogen related receptor signaling pathway with the pleiotropic PPARgamma coactivator (PGC) (AID 1224823)
Outline: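 Luminescence readout (One-Glo, 30 min RT) from PGC/ERR cell line treated 18 h at 37 C with pin-tool-delivered DMSO compound solutions; cells plated 6 h before dosing. Quantitative HTS format.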

Chain of Thyrotropin receptor (Homo sapiens) (P16473 whole entry, looked up): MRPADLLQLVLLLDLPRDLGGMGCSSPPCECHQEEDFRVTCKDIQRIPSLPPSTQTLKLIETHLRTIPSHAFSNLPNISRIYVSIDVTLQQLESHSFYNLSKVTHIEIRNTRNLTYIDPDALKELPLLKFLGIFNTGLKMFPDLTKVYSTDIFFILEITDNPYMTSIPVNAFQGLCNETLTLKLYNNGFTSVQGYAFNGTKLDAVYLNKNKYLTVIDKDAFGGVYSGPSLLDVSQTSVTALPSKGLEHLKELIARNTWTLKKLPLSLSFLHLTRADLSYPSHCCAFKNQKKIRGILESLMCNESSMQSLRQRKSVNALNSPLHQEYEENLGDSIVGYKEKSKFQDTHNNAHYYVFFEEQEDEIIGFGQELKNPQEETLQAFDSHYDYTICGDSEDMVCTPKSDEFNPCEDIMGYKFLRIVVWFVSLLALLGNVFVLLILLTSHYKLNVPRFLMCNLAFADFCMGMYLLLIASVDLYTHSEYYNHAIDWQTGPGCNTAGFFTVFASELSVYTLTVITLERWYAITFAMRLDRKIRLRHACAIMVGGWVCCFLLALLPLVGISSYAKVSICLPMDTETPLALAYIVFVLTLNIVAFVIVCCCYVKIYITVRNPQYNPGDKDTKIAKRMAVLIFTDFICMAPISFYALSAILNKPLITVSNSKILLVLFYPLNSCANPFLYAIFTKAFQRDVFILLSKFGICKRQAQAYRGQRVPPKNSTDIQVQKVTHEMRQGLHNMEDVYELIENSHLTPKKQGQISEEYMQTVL
Chain of Nuclear receptor subfamily 1 group I member 3 (Homo sapiens) (Q14994 whole entry, looked up): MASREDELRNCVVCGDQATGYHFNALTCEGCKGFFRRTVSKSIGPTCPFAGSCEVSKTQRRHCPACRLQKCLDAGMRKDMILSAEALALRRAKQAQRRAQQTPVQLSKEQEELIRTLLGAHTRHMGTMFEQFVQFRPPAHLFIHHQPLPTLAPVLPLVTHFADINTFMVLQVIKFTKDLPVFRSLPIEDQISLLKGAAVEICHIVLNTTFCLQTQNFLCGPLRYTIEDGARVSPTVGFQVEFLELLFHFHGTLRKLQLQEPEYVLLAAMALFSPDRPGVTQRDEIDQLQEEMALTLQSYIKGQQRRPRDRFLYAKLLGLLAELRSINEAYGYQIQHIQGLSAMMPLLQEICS
Chain of Luciferin 4-monooxygenase (Photinus pyralis) (P08659 whole entry, looked up): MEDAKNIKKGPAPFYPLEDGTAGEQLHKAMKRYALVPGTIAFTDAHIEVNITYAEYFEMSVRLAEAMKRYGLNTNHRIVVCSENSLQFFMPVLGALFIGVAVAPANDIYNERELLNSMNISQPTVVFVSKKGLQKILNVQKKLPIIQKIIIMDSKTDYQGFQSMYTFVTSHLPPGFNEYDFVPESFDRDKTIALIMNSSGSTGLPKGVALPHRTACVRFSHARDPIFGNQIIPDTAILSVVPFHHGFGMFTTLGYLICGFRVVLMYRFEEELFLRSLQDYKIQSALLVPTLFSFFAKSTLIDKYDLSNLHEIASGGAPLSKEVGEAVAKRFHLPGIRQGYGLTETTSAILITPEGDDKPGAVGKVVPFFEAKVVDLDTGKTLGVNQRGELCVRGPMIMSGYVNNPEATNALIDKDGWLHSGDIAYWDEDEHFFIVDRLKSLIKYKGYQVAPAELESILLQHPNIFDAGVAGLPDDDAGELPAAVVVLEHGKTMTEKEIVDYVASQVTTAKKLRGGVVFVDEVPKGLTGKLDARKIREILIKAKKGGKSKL

| SMILES | Potency [1] | Potency [2] | Potency [3] | Potency [4] | Potency [5] | Potency [6] | Potency [7] | Potency [8] | Potency [9] | Potency [10] | Potency [11] | Potency [12] | Potency [13] | outcome [14] | Potency [15] | Potency [16] | outcome [17] | outcome [18] | outcome [19] |
| --- | --- | --- | --- | --- | --- | --- | --- | --- | --- | --- | --- | --- | --- | --- | --- | --- | --- | --- | --- |
| CCCCCCC(C)O (centres undefined) | inactive | inactive | inactive | inactive | inactive | inactive | inactive | inactive |  |  |  |  |  |  |  |  |  |  |  |
| CC(C)=CCO | inactive | inactive | inactive | inactive | inactive | inactive | inactive | inactive | inactive | inactive | inactive |  |  |  |  |  |  |  |  |
| Oc1ccc(C(c2ccc(O)cc2)C(Cl)(Cl)Cl)cc1 | inactive | inactive |  | inactive | inactive | inactive |  | inactive |  |  |  |  |  |  |  |  |  |  |  |
| CCCCCC=O | inactive | inactive | inactive | inactive | inactive | inactive | inactive | inactive | inactive | inactive | inactive | inactive | inactive |  |  |  |  |  |  |
| NC[C@H](O)c1ccc(O)c(O)c1 | inactive | inactive | inactive | inactive | inactive | inactive | inactive | inactive |  |  |  |  |  | inactive |  |  |  |  |  |
| CC1(C)C(C=C(Cl)Cl)C1C(=O)OCc1cccc(Oc2ccccc2)c1 (centres undefined) | inactive | inactive | inactive | inactive | inactive | inactive | inactive | inactive |  |  |  | inactive |  |  |  |  |  |  |  |
| CC(C)(Oc1ccc(Cl)cc1)C(=O)O | inactive | inactive | inactive | inactive | inactive | inactive | inactive | inactive |  |  | inactive | inactive |  |  |  |  |  |  |  |
| COC(=O)c1ccc(C)cc1 | inactive | inactive | inactive | inactive | inactive | inactive | inactive | inactive |  |  | inactive | inactive |  |  |  |  |  |  |  |
| CN(C)C | inactive | inactive | inactive | inactive | inactive | inactive | inactive | inactive |  |  |  | inactive |  |  |  |  |  |  |  |
| O=S1(=O)CCCO1 | inactive | inactive | inactive | inactive | inactive | inactive | inactive | inactive |  |  | inactive | inactive | inactive |  |  |  |  |  |  |
| CCCN1C=CN(C)C1 | inactive | inactive |  | inactive | inactive | inactive | inactive | inactive |  |  | inactive | inactive | inactive |  |  |  |  |  |  |
| Nc1ccc(O)c(N)c1 | inactive |  |  |  | inactive | inactive | inactive | inactive | 304 nM (active) and inactive | inactive | 54.1 µM (active) | inactive | inactive |  | inactive | inactive |  |  |  |
| CC(C)[C@@H]1CC[C@@H](C)CC1=O | inactive | inactive | inactive | inactive | inactive | inactive | inactive | inactive |  |  | inactive |  |  |  |  |  |  |  |  |
| CC1(C)OC(=O)NC1=O | inactive | inactive |  | inactive | inactive | inactive | inactive | inactive | inactive | inactive | inactive | inactive | inactive |  |  |  |  |  |  |
| CCC(=O)O[C@H]1[C@H](O[C@@H]2[C@@H](C)[C@H](O[C@H]3C[C@@](C)(OC)[C@@H](O)[C@H](C)O3)[C@@H](C)C(=O)O[C@H](CC)[C@@](C)(O)[C@H](O)[C@@H](C)C(=O)[C@H](C)C[C@@]2(C)O)O[C@H](C)C[C@@H]1N(C)C | inactive | inactive |  | inactive | inactive | inactive | inactive | 25.8 µM (active) and inactive |  |  |  |  |  |  |  |  |  |  |  |
| CCCCCCCCCCC(CO)CCCCCCCC (centres undefined) | inactive | inactive |  | inactive | inactive | inactive | inactive | inactive |  |  | inactive | inactive |  |  |  |  |  |  |  |
| CC(=O)Oc1ccc(C(c2ccc(OC(C)=O)cc2)c2ccccn2)cc1 | inactive | inactive |  | inactive | inactive | inactive | inactive | 109 nM (active) and 756 nM (active) |  |  | inactive |  |  |  |  |  |  |  |  |
| O=C1CCc2ccccc2O1 | inactive | inactive | inactive | inactive | inactive | inactive | inactive | inactive | inactive | inactive | inactive |  |  |  |  |  |  |  |  |
| CC/C(=C(/CC)c1ccc(O)cc1)c1ccc(O)cc1 | inactive | inactive | 60.6 µM (active) and inactive |  | inactive | inactive | inactive | inactive |  |  |  |  |  |  |  |  |  |  |  |
| O=C(CCCN1CCC(O)(c2ccc(Cl)cc2)CC1)c1ccc(F)cc1 | 27.5 µM (active) and inactive | inactive | 61.1 µM (active) and inactive |  | 61.1 µM (active) | 54.5 µM (active) | 54.5 µM (active) and inactive | inactive |  |  | inactive |  |  | inactive |  |  |  |  |  |
| CN(C)CCCN1c2ccccc2Sc2ccc(Cl)cc21 | 43.6 µM (active) | inactive | 54.5 µM (active) and 26.6 µM (active) |  | 48.6 µM (active) | 54.5 µM (active) | 48.6 µM (active) and 26.6 µM (active) | 49 µM (active) | inactive | inactive | inactive |  | inactive |  |  |  | inactive | inactive | inactive |
